Results on eight molecules are retold here after PubChem BioAssay (Tox21).

Experiment [1] can be described thus: qHTS assay to identify small molecule agonists of the estrogen receptor alpha (ER-alpha) signaling pathway in the presence of an antagonist - cell viability counter screen (AID 1259386).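 Further: cells exposed to compounds for 22 h at 37 °C before the viability read; nearly all actives have a fitted effect of over 30% in size.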 Further: potency means the concentration at half of the fitted maximal effect. The procedure, abridged:
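Read-out: CellTiter-Fluor fluorescence after 1hr reagent incubation, measured in the same wells as the luciferase readout. VM7Luc4E2 cells were exposed to 15 compound concentrations with 10.0nM ICI-182,780 for 22hr at 37C.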
A general note: Quantitative high-throughput screening tests each substance at several concentrations.

The target in experiment [2] is Progesterone receptor (Homo sapiens) (UniProt P06401). As to the kind of experiment: qHTS assay to identify small molecule antagonists of the progesterone receptor (PR) signaling pathway (AID 1346795; active means well fitted inhibition curve with a large enough effect in the signal ratio in the repeat runs, not every such curve was filed as active; the % refers to the signal ratio; further: potency means the concentration at half of the fitted maximal effect). The procedure, abridged:
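Antagonist mode: compounds tested against 1 nM (final) promegestone stimulation in HEK293T cells expressing PR-UAS-bla reporter, 16 hr at 37C, 5% CO2; beta-lactamase activity detected via B/G FRET substrate after 2 hr at room temperature.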

The nature of experiment [3]: qHTS assay to identify small molecule antagonists of the progesterone receptor (PR) signaling pathway - cell viability counter screen (AID 1346798). Further: nearly all actives have a fitted effect of over 50% in size. Further: potency means the concentration at half of the fitted maximal effect. The method in brief: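 Counter screen for cytotoxicity: viability of PR-UAS-bla HEK293T cells was measured with CellTiter-Glo luminescence following 16 hr compound exposure in the presence of R5020.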
A short description of experiment [4]: qHTS assay to identify small molecule antagonists of the TGF-beta/Smad signaling pathway - cell viability counter screen (AID 1346824). Further: nearly all actives have a fitted effect of over 50% in size. Further: potency means the concentration at half of the fitted maximal effect. The method in brief:
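Cytotoxicity counter-screen run in the same wells as the beta-lactamase Smad reporter read: CellTiter-Glo luminescence after 30 min at room temperature. HEK 293T SBE-bla cells had 5 hr compound exposure at 37 C with TGF-beta1 (0.25 ng/mL stock).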

Experiment [5] can be described thus: qHTS assay to identify small molecule agonists of the TGF-beta/Smad signaling pathway - cell viability counter screen (AID 1346829). Further: nearly all actives have a fitted effect of over 45% in size. Further: potency means the concentration at half of the fitted maximal effect. The method in brief: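 After overnight seating at 37 C and 5% CO2, reporter cells got compounds for 5 hr and FRET substrate for 2 hr; cell viability then came from CellTiter-Glo luminescence.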
The nature of experiment [6]: qHTS assay to identify small molecule agonists of the TGF-beta/Smad signaling pathway (AID 1346859; active means well fitted activation curve with a large enough effect in the signal ratio in the repeat runs, not every such curve was filed as active; the % refers to the signal ratio; further: series mostly up to about 77 µM). The method in brief:
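Reporter line: HEK 293T with stably integrated SBE-controlled beta-lactamase. Compound exposure lasts 5 hr at 37 C and 5% CO2; substrate loading follows for 2 hr at room temperature, with emission read at 460 and 530 nm.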

In experiment [7] the target is Thyrotropin-releasing hormone receptor (Homo sapiens) (UniProt P34981). As to the kind of experiment: qHTS assay to identify small molecule agonists of the thyrotropin-releasing hormone receptor (TRHR) signaling pathway (AID 1346891; calls by dose curve;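 further: HEK293 cells expressing TRHR with calcium dye readout; series mostly up to about 58 µM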). The procedure, abridged: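 Cells: TRHR-Hek293, seeded and incubated 18 h. Dye loading: 2 h at 37 °C. Compound added from DMSO stock by pin tool. Read-out: kinetic calcium fluorescence over 3 min.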

Experiment [8] in a line: Human pregnane X receptor (PXR) small molecule agonists, qHTS cell viability counter screen (AID 1346977). Further: nearly all actives have a fitted effect of over 50% in size. Further: potency means the concentration at half of the fitted maximal effect. The procedure, abridged: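 Cytotoxicity counter screen run in the same wells as the PXR luciferase assay, using PXR-Luc HepG2 cells in charcoal-stripped serum medium. Viability: CellTiter-Fluor fluorescence after 24hr compound treatment.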
Experiment [9] can be described thus: Caspase-3/7 induction in HepG2 cells by small molecules, qHTS assay (AID 1346978). Further: nearly all actives have a fitted effect of over 15% in size. Further: potency means the concentration at half of the fitted maximal effect. The method in brief: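 Caspase-3/7 induction was measured by Caspase-Glo 3/7 luminescence (30 min, room temperature) after a 17 hr compound exposure of wild-type HepG2 cells seeded at 2,000 per well and pre-incubated 5 hr.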
Experiment [10] in a line: Caspase-3/7 induction in CHO-K1 cells by small molecules, qHTS assay (AID 1346980). Further: nearly all actives have a fitted effect of over 15% in size. The method in brief:
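Luminescent Caspase-Glo 3/7 read (30min, room temperature) quantified apoptosis induction. Cells were wild-type CHO-K1, treated with compound for 17hr at 37 C and 5% CO2.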

A short description of experiment [11]: Caspase-3/7 induction in HepG2 cells by small molecules, qHTS cell viability counter screen (AID 1346981). Further: nearly all actives have a fitted effect of over 30% in size. Further: potency means the concentration at half of the fitted maximal effect. The procedure, abridged:
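Fluorescence read-out of live-cell protease activity (CellTiter-Fluor) after 1 hr with reagent. This was measured in the same wells as the caspase-3/7 luminescence, on HepG2 cells exposed to DMSO-dissolved compounds for 16 hr at 37 C.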

The target in experiment [12] is Nuclear receptor subfamily 1 group I member 2 (Homo sapiens) (UniProt O75469). In words: Human pregnane X receptor (PXR) small molecule agonists, qHTS assay (AID 1346982). Further: nearly all actives have a fitted effect of over 35% in size. Further: potency means the concentration at half of the fitted maximal effect. The method in brief:
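HepG2 PXR-Luc reporter line, 5% charcoal-stripped FBS; 5 hr pre-incubation, compound (DMSO) 24 hr at 37 C/5% CO2; ONE-Glo 30 min RT; luminescence read-out.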

Experiment [13] addresses Acetylcholinesterase (Homo sapiens) (UniProt P22303). In words: Acetylcholinesterase (AChE) small molecule antagonists: colormetric cell-based qHTS assay (AID 1347395; calls by dose curve; further: nearly all actives have a fitted effect of over 30% in size; further: potency means the concentration at half of the fitted maximal effect). The method in brief:
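Cells (SH-SY5Y, 2,000 per well) are seeded and left overnight at 37 C. Compound is added for 30 min, then DTNB and acetylthiocholine for a further 90 min at 37 C before absorbance-based thiocholine detection.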

Experiment [14] in a line: qHTS assay to identify small molecule agonists of the progesterone receptor (PR) signaling pathway - cell viability counter screen (AID 1346799; calls by dose curve; further: nearly all actives have a fitted effect of over 45% in size; further: potency means the concentration at half of the fitted maximal effect). The method in brief: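 Cells (PR-UAS-bla HEK293T) are plated at 3,000/well in 2% charcoal-stripped FBS medium, rested 6 hr, dosed and incubated 16 hr at 37C. CellTiter-Glo is then added and luminescence measured after 30 min at room temperature.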

Experiment [15] has as its target Thyrotropin-releasing hormone receptor (Homo sapiens) (UniProt P34981). As to the kind of experiment: qHTS assay to identify small molecule antagonists of the thyrotropin-releasing hormone receptor (TRHR) signaling pathway (AID 1346877; active means well fitted inhibition curve with a large enough effect in the repeat runs, not every such curve was filed as active; further: series mostly up to about 51 µM). The procedure, abridged: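 HEK293/TRHR cells, 18 h, 37 °C; Ca2+ dye 2 h; cpd 5 min RT; TRH 1 nM final; fluorescence read 3 min, 1 s intervals; 15 concs, triplicate.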

Experiment [16] is described as follows: Caspase-3/7 induction in CHO-K1 cells by small molecules, qHTS cell viability counter screen (AID 1346979). Further: nearly all actives have a fitted effect of over 35% in size. Further: potency means the concentration at half of the fitted maximal effect. The method in brief:
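Cytotoxicity counter screen run in parallel with the caspase-3/7 assay: CHO-K1 cells, 16hr compound treatment at 37C, then CellTiter-Fluor for 1hr before fluorescence reading.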

Experiment [17] concerns the target Nuclear receptor subfamily 1 group I member 2 (Rattus norvegicus) (UniProt Q9R1A7). In words: Rat pregnane X receptor (rPXR) activation by small molecules, qHTS assay (AID 1346983). Further: nearly all actives have a fitted effect of over 20% in size. The note with it: rPXR luciferase reporter cells, One-Glo luminescence, 24 h; max activation: stronger effect = higher value. The method in brief:
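Luminescent readout (One-Glo luciferase, 30 min room temperature) followed 24 hr compound treatment at 37 C of rPXR cells plated 2,000 per well and preincubated 5hr; qHTS format with compounds delivered in DMSO.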

“And” between values parts separate entries of the source, which are not always exact repeats. Equal entries are not always repeated. Results filed as inconclusive are left out. Where a structure was tested more than once in an assay, its records may differ in their call. The source made the active and inactive calls. Unless noted, the call rests on the fitted dose curve; in most records, active means well fitted curve in the direction sought with a large enough effect in the repeat runs; inconclusive means weak or mixed curves; inactive means no such curve, though single readings can be large; an effect the other way counts as inactive or inconclusive.
On the % scale 0 is the no-effect control and ±100 the full control effect.

Chain of Thyrotropin-releasing hormone receptor (Homo sapiens) (P34981 whole entry, looked up): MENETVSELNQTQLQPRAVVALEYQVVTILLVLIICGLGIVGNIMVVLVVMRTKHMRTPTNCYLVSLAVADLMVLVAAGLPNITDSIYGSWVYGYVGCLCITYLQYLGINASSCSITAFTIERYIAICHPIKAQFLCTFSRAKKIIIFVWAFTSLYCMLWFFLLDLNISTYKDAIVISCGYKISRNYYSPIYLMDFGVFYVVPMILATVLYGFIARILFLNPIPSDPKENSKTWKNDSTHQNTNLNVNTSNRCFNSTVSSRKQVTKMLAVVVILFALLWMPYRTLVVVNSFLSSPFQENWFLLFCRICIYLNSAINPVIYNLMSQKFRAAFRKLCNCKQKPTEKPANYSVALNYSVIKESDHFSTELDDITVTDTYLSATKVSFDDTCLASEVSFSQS
Chain of Nuclear receptor subfamily 1 group I member 2 (Homo sapiens) (O75469 whole entry, looked up): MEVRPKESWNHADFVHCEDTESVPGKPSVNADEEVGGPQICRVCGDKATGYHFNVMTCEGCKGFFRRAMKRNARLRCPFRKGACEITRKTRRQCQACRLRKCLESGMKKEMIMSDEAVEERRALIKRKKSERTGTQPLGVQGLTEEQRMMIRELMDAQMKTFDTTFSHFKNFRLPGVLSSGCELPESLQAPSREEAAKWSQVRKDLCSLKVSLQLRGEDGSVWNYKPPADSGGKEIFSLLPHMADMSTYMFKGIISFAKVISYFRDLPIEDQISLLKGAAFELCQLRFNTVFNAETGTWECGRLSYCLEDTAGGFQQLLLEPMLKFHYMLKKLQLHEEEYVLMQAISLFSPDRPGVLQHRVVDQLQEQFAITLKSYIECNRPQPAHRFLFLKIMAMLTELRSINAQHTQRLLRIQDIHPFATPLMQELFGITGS
Chain of Acetylcholinesterase (Homo sapiens) (P22303 whole entry, looked up): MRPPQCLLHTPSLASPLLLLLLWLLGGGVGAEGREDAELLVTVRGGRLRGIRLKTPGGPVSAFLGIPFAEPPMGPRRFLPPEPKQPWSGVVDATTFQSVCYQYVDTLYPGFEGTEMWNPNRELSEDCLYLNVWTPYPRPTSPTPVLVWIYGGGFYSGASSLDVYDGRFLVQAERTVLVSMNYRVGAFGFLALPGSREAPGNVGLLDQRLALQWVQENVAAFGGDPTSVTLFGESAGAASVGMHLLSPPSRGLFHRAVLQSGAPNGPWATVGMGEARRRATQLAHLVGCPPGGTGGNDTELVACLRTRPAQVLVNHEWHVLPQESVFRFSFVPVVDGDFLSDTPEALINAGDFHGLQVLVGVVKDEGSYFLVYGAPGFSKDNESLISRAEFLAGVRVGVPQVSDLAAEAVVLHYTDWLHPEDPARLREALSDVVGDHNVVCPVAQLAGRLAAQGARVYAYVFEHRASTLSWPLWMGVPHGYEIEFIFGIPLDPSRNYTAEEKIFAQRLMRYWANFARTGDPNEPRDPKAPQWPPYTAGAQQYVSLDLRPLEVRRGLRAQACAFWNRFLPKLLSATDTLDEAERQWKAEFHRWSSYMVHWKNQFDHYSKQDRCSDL
Chain of Progesterone receptor (Homo sapiens) (P06401 whole entry, looked up): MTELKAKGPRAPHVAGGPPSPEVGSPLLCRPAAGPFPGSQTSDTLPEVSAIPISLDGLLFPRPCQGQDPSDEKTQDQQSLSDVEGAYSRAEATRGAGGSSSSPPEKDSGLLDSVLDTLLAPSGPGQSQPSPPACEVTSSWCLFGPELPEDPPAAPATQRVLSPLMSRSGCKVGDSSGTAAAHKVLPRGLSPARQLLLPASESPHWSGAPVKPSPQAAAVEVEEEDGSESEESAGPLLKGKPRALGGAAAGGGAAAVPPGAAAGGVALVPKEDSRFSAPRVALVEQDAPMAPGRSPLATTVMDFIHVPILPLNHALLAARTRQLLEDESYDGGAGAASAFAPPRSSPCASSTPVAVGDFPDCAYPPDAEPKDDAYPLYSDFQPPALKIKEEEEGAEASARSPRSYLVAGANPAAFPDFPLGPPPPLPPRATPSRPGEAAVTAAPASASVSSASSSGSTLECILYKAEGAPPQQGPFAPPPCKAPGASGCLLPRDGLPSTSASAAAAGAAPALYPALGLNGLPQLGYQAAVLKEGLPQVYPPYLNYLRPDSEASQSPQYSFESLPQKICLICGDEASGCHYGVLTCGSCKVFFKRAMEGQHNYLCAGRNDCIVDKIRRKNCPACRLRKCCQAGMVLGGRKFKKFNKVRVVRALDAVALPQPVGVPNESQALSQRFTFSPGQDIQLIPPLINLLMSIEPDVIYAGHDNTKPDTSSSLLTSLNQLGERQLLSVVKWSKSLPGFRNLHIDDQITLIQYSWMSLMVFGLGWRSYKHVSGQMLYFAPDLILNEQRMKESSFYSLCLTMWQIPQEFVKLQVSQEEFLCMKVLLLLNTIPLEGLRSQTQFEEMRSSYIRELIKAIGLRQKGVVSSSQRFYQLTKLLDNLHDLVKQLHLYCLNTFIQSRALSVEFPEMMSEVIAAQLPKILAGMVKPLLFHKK
Chain of Nuclear receptor subfamily 1 group I member 2 (Rattus norvegicus) (Q9R1A7 whole entry, looked up): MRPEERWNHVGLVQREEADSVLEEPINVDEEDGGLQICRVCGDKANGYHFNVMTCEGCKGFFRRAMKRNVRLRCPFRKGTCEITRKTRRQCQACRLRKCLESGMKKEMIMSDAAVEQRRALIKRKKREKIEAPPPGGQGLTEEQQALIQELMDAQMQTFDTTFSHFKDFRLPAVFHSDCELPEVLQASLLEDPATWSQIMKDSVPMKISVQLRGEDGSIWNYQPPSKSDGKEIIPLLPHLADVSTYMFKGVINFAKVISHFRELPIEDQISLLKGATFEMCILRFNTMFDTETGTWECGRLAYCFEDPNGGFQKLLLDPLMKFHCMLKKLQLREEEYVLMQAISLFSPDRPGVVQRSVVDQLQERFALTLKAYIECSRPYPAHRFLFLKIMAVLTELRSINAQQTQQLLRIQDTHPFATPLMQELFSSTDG

For the molecule `CCC1COC(Cn2cncn2)(c2ccc(Cl)cc2Cl)O1` (stereo not drawn), the Potency result in [1], in [3], in [4], in experiment [5], in experiment [7] and in experiment [8] was “inactive” throughout. Moreover, the Potency result in experiment [9], in experiment [10], in experiment [11] and in [13] was “inactive” in each case. The Potency is 27.3 µM (active) in experiment [2] and 19.3 µM (active) in [12]. For the same molecule, in experiment [6], the result was inactive.
On to `O=c1[nH]c(Cl)c(Cl)cc1Cl`, for which the Potency result in experiment [1], in [2], in [4], in experiment [5], in experiment [7] and in experiment [8] was “inactive” in each case. Moreover, the Potency result in [9], in experiment [10], in experiment [11] and in experiment [13] was “inactive” each time.
Regarding `COC(=O)/C=C(\C)OP(=O)(OC)OC`, the Potency entry in experiment [1], in experiment [3], in [14], in experiment [5], in [15] and in experiment [7] was “inactive” each time. For the same molecule, the Potency entry in [8], in experiment [9], in experiment [16], in experiment [10], in [11] and in [12] was “inactive” in each case. The Potency in experiment [4] was 0.174 µM (active); in experiment [13], 2.24 µM (active). For the same molecule, in experiment [6], the molecule was called inactive.
On to `CCCCCCCCCCCCCCn1cc[n+](C)c1`, for which the Potency in experiment [1] is 15.4 µM (active) and 24.1 µM (active); in experiment [14] it was 30.7 µM (active) and 42.8 µM (active) and inactive; in experiment [5], 49.1 µM (active) and 38.5 µM (active) and inactive; in experiment [8] it was 12.2 µM (active) and 27 µM (active); in [9] it was 43.4 µM (active) and inactive; in [16], 4.34 µM (active) and 8.54 µM (active) and 61.1 µM (active). The Potency was 61.3 µM (active) and 67.8 µM (active) and 54.4 µM (active) in experiment [11]; 3.86 µM (active) and 4.28 µM (active) and 21.7 µM (active) in experiment [12]; 63.4 µM (active) and 70.2 µM (active) and inactive in [13]. Besides, the Potency result in experiment [2] and in experiment [10] was “inactive” in each case. Also, in [6], the call was inactive.
For `CN(C)c1ccc(N)cc1`, the Potency is 53.2 µM (active) in experiment [1]; 42.2 µM (active) in experiment [8]; 47.4 µM (active) in experiment [11]; 8.42 µM (active) in [12]; 12.3 µM (active) in experiment [13]. The Potency result in experiment [3], in experiment [4], in [15], in experiment [7], in experiment [9] and in [10] was “inactive” throughout. In addition, the result in experiment [6] was inactive.
Turning to `C[C@]12C/C(=C/O)C(=O)C[C@@H]1CC[C@@H]1[C@@H]2CC[C@@]2(C)[C@H]1CC[C@]2(C)O`, the Potency entry in [1], in experiment [4], in experiment [5], in [15], in [7] and in experiment [8] was “inactive” in each case. In addition, the Potency entry in experiment [9], in experiment [10], in experiment [11] and in [13] was “inactive” each time. The values for the Potency in [3], in [14] and in experiment [16] were 69.2 µM (active), 77.7 µM (active) and 43.7 µM (active), respectively. Moreover, in experiment [17], the max activation is 1.42% (inactive).
As for `ClSC(Cl)(Cl)Cl`, the Potency entry in experiment [1], in experiment [3], in [14], in experiment [4], in experiment [5] and in [7] was “inactive” in each case. Further, the Potency result in [8], in [9], in experiment [16], in experiment [10], in experiment [11] and in experiment [12] was “inactive” each time. In addition, the Potency result in [13] is “inactive”. Further, in [6], the molecule was called inactive.
In the case of `Cc1cccc(Cc2cnc[nH]2)c1C`, the Potency result in [1], in [3], in experiment [14], in [4], in [5] and in experiment [8] was “inactive” each time. For the same molecule, the Potency entry in experiment [9], in experiment [16], in [10], in experiment [11], in [12] and in experiment [13] was “inactive” in each case. Moreover, the call in experiment [6] was inactive.
